Assay outcomes (PubChem)
Rows were chosen to be rich in hits. Some 18% of all compounds tested hit in one or more screens of this group.
IL-1B inflam inh = qHTS for Inhibitors of Inflammasome Signaling: IL-1-beta AlphaLISA Primary Screen. THP-1 LPS/ATP IL-1B secretion, AlphaLISA, 16 h; hits give low values. activity change, % at 57.5 µM. hit rate 4.7% among 360,000. AID 743279, 2014; in the data active means activity change below about -50%; inconclusive means mostly about -30% to -49%
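Secreted IL-1B measured by AlphaLISA bead assay after 16 h compound exposure of THP-1 cells; compounds (final up to 57.5 uM) added 1 h before LPS (250 ng/mL) and ATP (1.25 mM) stimulation; lower signal means less secretion.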
CtBP-E1A blk = qHTS Assay for Inhibitors of the CtBP/E1A Interaction | CtBP / adenovirus E1A interaction (AlphaScreen) | AlphaScreen GST-E1A/His-CtBP binding, 1536-well; hits give low values | AID 651724, 2012 | activity change, % (test concentration not listed) | hit rate 0.49% among 340,000; in the data active means activity change below about -65%; inconclusive means mostly about -30% to -63%
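GST-E1A and His-tagged CtBP (125 nM each as 5X stock) were preincubated with pin-transferred compound for 2 h at 37 °C in the dark, then glutathione donor and nickel acceptor beads were added for 1 h before AlphaScreen reading.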
DT40 TDP1 CPT = qHTS for Inhibitors of human tyrosyl-DNA phosphodiesterase 1 (TDP1): qHTS in cells in presence of CPT; chicken DT40 Tdp1-/-;hTDP1 cells + 20 nM CPT, ATP luminescence, 48 h; Potency, µM (doses to about 46.2 µM), usual class: inhibitors; hit rate 12% among 420,000; AID 686979, 2013; further: nearly all actives have a fitted effect of over 55% in size
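Cell growth measured by CellTiter-Glo luminescence after a minimum 48 h, 37 C compound exposure with 20 nM CPT in Tdp1-knockout DT40 cells stably expressing hTDP1, seeded 400/well; qHTS titration format.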
TDP1 block = qHTS Assay for Inhibitors of Tyrosyl-DNA Phosphodiesterase (TDP1) | Tyrosyl-DNA phosphodiesterase 1 (Homo sapiens), Q9NUW8 | recombinant TDP1, AlphaScreen DNA substrate cleavage | Potency, µM (series often up to 130 µM), actives largely listed as inhibitors | hit rate 0.28% among 350,000; further: nearly all actives have a fitted effect of over 40% in size
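AlphaScreen read-out: signal falls as enzyme removes the 3' tyrosine-FITC from a 5'-biotinylated DNA oligo (15 nM, 5 min, RT). Enzyme was E. coli-made recombinant Tdp1 at 1 nM, exposed to compound for 15 min beforehand; beads 10 ug/ml, 10 min.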
Six1-Eya2 blk = qHTS Assay for Inhibitors of the Six1/Eya2 Interaction; Homeobox protein SIX1 (Homo sapiens) + Protein phosphatase EYA2 (Homo sapiens), …; AlphaScreen GST-Six1/His-Eya2 binding, biochemical; hits give low values; activity change, % (test concentration not listed); hit rate 0.56% among 360,000; in the data active means activity change below about -65%; inconclusive means mostly about -30% to -63%
Target sequence (O00167 whole entry, looked up): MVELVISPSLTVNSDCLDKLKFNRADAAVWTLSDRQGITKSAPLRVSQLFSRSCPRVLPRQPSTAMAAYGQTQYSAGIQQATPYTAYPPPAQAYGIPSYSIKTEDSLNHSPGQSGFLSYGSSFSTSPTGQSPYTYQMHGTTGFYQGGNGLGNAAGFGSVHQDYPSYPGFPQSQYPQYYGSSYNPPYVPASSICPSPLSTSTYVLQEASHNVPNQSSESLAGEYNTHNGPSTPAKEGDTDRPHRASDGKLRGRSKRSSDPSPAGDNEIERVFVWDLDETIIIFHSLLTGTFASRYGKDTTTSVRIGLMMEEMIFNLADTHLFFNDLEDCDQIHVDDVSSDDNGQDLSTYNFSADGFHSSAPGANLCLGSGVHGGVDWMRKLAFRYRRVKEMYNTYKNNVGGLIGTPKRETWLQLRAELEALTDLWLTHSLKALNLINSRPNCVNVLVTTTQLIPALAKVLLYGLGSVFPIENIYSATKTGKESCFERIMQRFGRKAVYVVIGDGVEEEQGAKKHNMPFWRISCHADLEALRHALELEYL
Target sequence (Q15475 whole entry, looked up): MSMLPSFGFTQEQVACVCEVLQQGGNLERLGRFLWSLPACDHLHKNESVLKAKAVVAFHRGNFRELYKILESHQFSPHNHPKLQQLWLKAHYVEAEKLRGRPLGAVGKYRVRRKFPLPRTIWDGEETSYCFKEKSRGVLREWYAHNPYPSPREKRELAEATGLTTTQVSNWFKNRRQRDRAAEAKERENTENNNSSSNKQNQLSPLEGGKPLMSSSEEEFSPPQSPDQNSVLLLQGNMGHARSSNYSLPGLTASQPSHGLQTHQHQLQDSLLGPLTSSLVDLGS
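Compounds are tested against tagged Six1 and Eya2 proteins bridged by glutathione donor and nickel acceptor beads; after a one-hour incubation at 37 °C without light, AlphaScreen emission is recorded.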
TDP1 cell noCPT = qHTS for Inhibitors of human tyrosyl-DNA phosphodiesterase 1 (TDP1): qHTS in cells in absence of CPT | DT40 Tdp1-/- hTDP1 cells, no CPT, ATP luminescence, 48 h | Potency, µM (highest dose often 46.2 µM), actives largely listed as inhibitors | hit rate 15% among 420,000 | AID 686978, 2013; further: nearly all actives have a fitted effect of over 55% in size
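Growth kinetics read by CellTiter-Glo luminescence after ≥48 hr at 37 °C. Cells: DT40 Tdp1-/- stably carrying human TDP1, 400 per well, compound exposure in the absence of CPT (DMSO vehicle).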
Numbers stand for hits; ! = not active in a repeat. Unless noted, the call rests on the fitted dose curve; in most records, active means well fitted curve in the direction sought with a large enough effect; inconclusive means small, poorly fitted or top-dose-only effect, or another doubt; inactive means no such curve, though single readings can be large; an effect the other way counts as inactive or inconclusive.

What do the screens show for `Cc1ccc(Cl)cc1NC1=C/C(=N\S(=O)(=O)c2cccs2)c2ccccc2C1=O`?
IL-1B inflam inh: -99; CtBP-E1A blk: -78; DT40 TDP1 CPT: 5.2µM; TDP1 block: inactive; Six1-Eya2 blk: -74!; TDP1 cell noCPT: 2.9µM

Results for CCC(C)c1ccc(NC(=S)NCc2cccnc2)cc1 (configuration not stated) ?
IL-1B inflam inh: inactive; CtBP-E1A blk: inactive; DT40 TDP1 CPT: inconclusive; TDP1 block: inactive; Six1-Eya2 blk: inactive; TDP1 cell noCPT: 7.31µM

How did Cc1nc2ccc(NC(=O)N3CCCCC3)cc2s1 do in these assays?
IL-1B inflam inh: inactive; CtBP-E1A blk: inactive; DT40 TDP1 CPT: inactive; TDP1 block: inactive; Six1-Eya2 blk: inactive; TDP1 cell noCPT: inactive

How did CC1CCc2cc(F)ccc2N1C(=O)CSc1nnc2c(n1)[nH]c1ccccc12 (configuration not stated) do in these assays?
IL-1B inflam inh: inconclusive; CtBP-E1A blk: inconclusive; DT40 TDP1 CPT: inconclusive; TDP1 block: inactive; Six1-Eya2 blk: inconclusive; TDP1 cell noCPT: inconclusive

What do the screens show for `O=C(Nc1ccc(Cl)cc1)Nc1nnc(CSCc2ccccc2)s1`?
IL-1B inflam inh: inactive; CtBP-E1A blk: inactive; DT40 TDP1 CPT: 16µM; TDP1 block: inactive; Six1-Eya2 blk: inactive; TDP1 cell noCPT: 18µM

How did COc1cc2[nH]c(=O)n(CCCC(=O)N3CCN(c4cccc(C(F)(F)F)c4)CC3)c(=O)c2cc1OC do in these assays?
DT40 TDP1 CPT: 4.6µM; TDP1 block: inactive; TDP1 cell noCPT: 2.3µM

Results for COc1ccc(N2CCN(C(=O)CCN3C(=O)c4ccccc4S3(=O)=O)CC2)cc1 ?
IL-1B inflam inh: inactive; CtBP-E1A blk: inactive; DT40 TDP1 CPT: inactive; TDP1 block: inactive; Six1-Eya2 blk: inactive; TDP1 cell noCPT: inactive

Results for O=C(CN1C(=O)NC2(CCc3ccccc32)C1=O)Nc1c(Cl)cccc1Cl (configuration not stated) ?
IL-1B inflam inh: inactive; CtBP-E1A blk: inactive; DT40 TDP1 CPT: inactive; TDP1 block: inactive; Six1-Eya2 blk: inactive; TDP1 cell noCPT: inactive

What do the screens show for `O=C(COC(=O)C(O)C(O)C(=O)OCC(=O)c1ccc(C(F)(F)F)cc1)c1ccc(C(F)(F)F)cc1` (configuration not stated)?
CtBP-E1A blk: inactive; DT40 TDP1 CPT: inactive; Six1-Eya2 blk: inactive; TDP1 cell noCPT: inactive

How did N=c1nc2n(cc1F)C1OC(CO)C(O)C1O2 (configuration not stated) do in these assays?
IL-1B inflam inh: inactive; CtBP-E1A blk: inactive; DT40 TDP1 CPT: 0.13µM; Six1-Eya2 blk: inactive; TDP1 cell noCPT: 0.13µM

What do the screens show for `COC(=O)COc1cccc(NC(=O)c2ccc(C)cc2)c1`?
IL-1B inflam inh: inactive; CtBP-E1A blk: inactive; DT40 TDP1 CPT: inactive; TDP1 block: inactive; Six1-Eya2 blk: inactive; TDP1 cell noCPT: inactive

How did Cc1nc(Nc2cccc(O)c2)c2oc3ccccc3c2n1 do in these assays?
IL-1B inflam inh: inactive; DT40 TDP1 CPT: inconclusive; Six1-Eya2 blk: inactive; TDP1 cell noCPT: 13µM

What do the screens show for `Cc1ccc(S(=O)(=O)NNC(=O)c2ccc(F)cc2)cc1`?
IL-1B inflam inh: inactive; DT40 TDP1 CPT: inactive; TDP1 block: inactive; Six1-Eya2 blk: inactive; TDP1 cell noCPT: inactive

Results for Cc1ccc(CNC(=O)c2sc3ncnc(N(C)C4CCCCC4)c3c2C)cc1 ?
DT40 TDP1 CPT: inconclusive; TDP1 block: inactive; TDP1 cell noCPT: 26µM

Results for Nc1nc(CN2CCN(C(c3ccccc3)c3ccccc3)CC2)nc(Nc2ccccc2)n1 ?
IL-1B inflam inh: inactive; CtBP-E1A blk: inactive; DT40 TDP1 CPT: inconclusive; TDP1 block: inactive; Six1-Eya2 blk: inactive; TDP1 cell noCPT: 23µM

How did C(=C\c1ccccc1)/CN1CCN(C(c2cccc3ccccc23)c2nnnn2Cc2ccccc2)CC1 (configuration not stated) do in these assays?
IL-1B inflam inh: inconclusive; CtBP-E1A blk: inactive; DT40 TDP1 CPT: 16.4µM; Six1-Eya2 blk: inactive; TDP1 cell noCPT: 16.4µM

What do the screens show for `CC(=O)/C(=N/Nc1cccc(Cl)c1)N1CCOCC1`?
IL-1B inflam inh: inactive; CtBP-E1A blk: inactive; DT40 TDP1 CPT: inconclusive; TDP1 block: inactive; Six1-Eya2 blk: inactive; TDP1 cell noCPT: inconclusive

How did CC(=O)N(O)c1ccc(C=Cc2ccccc2)cc1 do in these assays?
IL-1B inflam inh: inactive; CtBP-E1A blk: inactive; DT40 TDP1 CPT: 2.1µM; Six1-Eya2 blk: inactive; TDP1 cell noCPT: 0.41µM

Results for COc1ccc(/C=C/c2cc[n+](C(=O)Cc3ccccc3)cc2)cc1 ?
IL-1B inflam inh: -107.5; CtBP-E1A blk: inactive; DT40 TDP1 CPT: 3.26µM; TDP1 block: inactive; Six1-Eya2 blk: inactive; TDP1 cell noCPT: 2.31µM

What do the screens show for `CC(C)C[C@H]1CN([C@@H](Cc2ccc(O)cc2)CN2CCC[C@H]2CN2C(=O)C(=O)NC[C@@H]2Cc2ccccc2)C(=O)C(=O)N1CC1CCCCCC1`?
IL-1B inflam inh: -82; CtBP-E1A blk: inactive; DT40 TDP1 CPT: inconclusive; Six1-Eya2 blk: inactive; TDP1 cell noCPT: inconclusive

How did CCOC(=O)C1CCN(c2c(C(=O)c3ccc(OCC)cc3)cnc3ccc(OC)cc23)CC1 do in these assays?
DT40 TDP1 CPT: 23µM; TDP1 block: inactive; TDP1 cell noCPT: 21µM

Results for O=C1CCc2cc(S(=O)(=O)NCc3ccc(F)cc3)cc3c2N1CC3 ?
IL-1B inflam inh: inactive; CtBP-E1A blk: inactive; DT40 TDP1 CPT: inconclusive; TDP1 block: inactive; Six1-Eya2 blk: inactive; TDP1 cell noCPT: inactive

Results for COC(=O)c1ccc(C(=O)OC)c(NC(=O)CSc2ccccn2)c1 ?
IL-1B inflam inh: inactive; CtBP-E1A blk: inactive; DT40 TDP1 CPT: inconclusive; TDP1 block: inactive; Six1-Eya2 blk: inactive; TDP1 cell noCPT: inconclusive

Results for NC(=O)c1ncn([C@@H]2O[C@H](CNC(=O)[C@@H](N)Cc3cccnc3)[C@@H](O)[C@H]2O)n1 ?
IL-1B inflam inh: inactive; CtBP-E1A blk: inactive; DT40 TDP1 CPT: inactive; Six1-Eya2 blk: inactive; TDP1 cell noCPT: inactive

How did CN(C)S(=O)(=O)N1CCN(S(=O)(=O)c2ccc(F)cc2)CC1 do in these assays?
IL-1B inflam inh: inactive; CtBP-E1A blk: inactive; DT40 TDP1 CPT: inactive; TDP1 block: inactive; Six1-Eya2 blk: inactive; TDP1 cell noCPT: inactive

What do the screens show for `COc1ccc(Br)cc1C(=O)Nc1cccc2ccc(C)nc12`?
DT40 TDP1 CPT: inactive; TDP1 block: inactive; TDP1 cell noCPT: inactive
